# PLAP act: activates human placental alkaline phosphatase | P05187 | purified PLAP enzyme, luminescent substrate read-out; hits give high values | activation fold at 20 µM | 96,000 compounds, 1.2% hits | AID 696; in the data active means activation fold above about 2
# CYP2C9 activ: increases human cytochrome P450 2C9 activity. P11712. recombinant CYP2C9, luciferin-H conversion, luminescence; hits give high values; factor 1 = untreated enzyme, 0 = blocked. activation factor at 5 µM. 96,000 compounds, 1.4% hits. AID 1024;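 active means activation factor of 2 or more for CYP2C9 at a 5 µM dose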;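 further: 0 = sulfaphenazole-blocked wells and 1 = vehicle-only wells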
# CYP2C19 inh: blocks human cytochrome P450 2C19; 96,000 compounds, 21% hits; CYP2C19 Supersomes, luciferin-H EGE luminescence, 30 min; inhibition, % at 5 µM;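 active means CYP2C19 inhibition above a set limit at 5 µM in the primary screen, cut at about 50% in these data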;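 further: plate controls were negative control wells for no effect and 2.5 mM tranylcypromine positive control for full effect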
# Target sequence (P33261 whole entry, looked up): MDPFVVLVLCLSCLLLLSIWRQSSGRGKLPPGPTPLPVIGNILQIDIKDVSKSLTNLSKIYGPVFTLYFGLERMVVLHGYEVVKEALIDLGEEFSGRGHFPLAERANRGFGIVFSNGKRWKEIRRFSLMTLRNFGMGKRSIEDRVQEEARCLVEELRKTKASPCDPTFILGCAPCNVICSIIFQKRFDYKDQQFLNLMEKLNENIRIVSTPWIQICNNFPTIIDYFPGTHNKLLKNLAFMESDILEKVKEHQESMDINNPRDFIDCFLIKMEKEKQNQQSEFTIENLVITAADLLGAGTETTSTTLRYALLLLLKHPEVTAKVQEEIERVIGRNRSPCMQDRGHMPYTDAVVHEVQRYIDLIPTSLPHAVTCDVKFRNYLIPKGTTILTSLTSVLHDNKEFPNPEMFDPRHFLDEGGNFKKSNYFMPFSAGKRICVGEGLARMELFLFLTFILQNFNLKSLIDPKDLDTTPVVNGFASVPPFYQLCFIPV
# CYP2C19 activ: increases human CYP2C19 enzyme activity; activation factor at 5 µM; P33261; recombinant CYP2C19, luciferin-H EGE luminescence; hits give high values; 0 = fully inhibited enzyme, 1 = untreated enzyme; 96,000 tested, under 10 active;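 active means activation factor of at least 2 at 5 µM in the primary screen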;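 further: 0 = wells with 2.5 mM tranylcypromine and 1 = vehicle-only wells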
# CYP2C9 inhib: human CYP2C9 inhibition | P11712 | CYP2C9 Supersomes, luciferin-H conversion, luminescence | inhibition, % at 5 µM | 96,000 compounds, 20% hits | AID 777;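 active means blocking of liver enzyme CYP2C9 beyond about 50% at 5 µM, limit read from the data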
# * hit, by the source's call. Only some compounds are listed: those with a hit (about 31% of all), similar ones and a draw of the others.
SMILES,PLAP act,CYP2C9 activ,CYP2C19 inh,CYP2C19 activ,CYP2C9 inhib
Cc1c(O)ccc(/C(Cc2ccc3ccccc3n2)=N\O)c1O,1.1,0.1,66.5*,0.3,88.5*
COc1ccc2cc(CN(CC3COCCO3)S(=O)(=O)c3ccccc3)c(=O)[nH]c2c1 (centres undefined),1.1,0.2,3.1,1,84.9*
CCc1ccccc1NC1c2ccccc2C(=O)N1Cc1ccco1 (centres undefined),1,0.8,-0.5,1,15.0
N#Cc1c(N)oc(-c2ccco2)c1-c1ccco1,0.9,0.4,22.2,0.8,64.2*
CC1=C(C(=O)Nc2ccc(Cl)cc2)C(c2cccs2)n2nnnc2N1 (centres undefined),1.1,0.9,4.2,1,10.1
Cc1ccc(-c2nnnn2CS(=O)(=O)c2ccccc2)cc1,0.9,1.7,67.9*,0.3,-73.8
Nc1ccc2c3c(cccc13)CC2,1.2,1.1,4.4,1,-10.6
CC1(C)N=C(c2ccccc2)C(=O)N1,0.9,1.1,42.4,0.6,-6.9
O=C(c1ccc2snnc2c1)N1CCCC1,0.8,0.9,27.6,0.7,9.6
c1ccc(Cn2nnc3c(N4CCOCC4)ncnc32)cc1,1.2,0.9,75.8*,0.2,13.0
COc1ccc(C(=O)N(Cc2ccco2)Cc2cccs2)c(O)c1,1.2,0,88.4*,0.1,95.4*
Cc1onc(-c2c(F)cccc2Cl)c1C(=O)NCc1cccs1,0.8,0.2,84.6*,0.2,84.4*
CCOC(=O)c1cc(NC(=O)c2ccc(OC)cc2)c(=O)oc1-c1ccccc1,0.9,0.8,30.7,0.7,18.7
Cc1ccccc1C(=O)N1CCC(C(N)=O)CC1,1.4,0.9,-0.5,1,8.3
CCCCNC(=O)c1onc(CSc2cccc3ccccc23)c1C(=O)O,1,0,57.7*,0.4,96.8*
O=C(C1COc2ccccc2O1)N1CCc2ccccc21 (centres undefined),0.8,0.7,91.5*,0.1,34.0
Cc1ccc(CNC(=O)CCc2nc(-c3cccs3)no2)cc1,1.2,0.3,69.9*,0.3,67.7*
CC1CCCC(NC(=O)Nc2cccs2)C1C (centres undefined),0.9,0.9,31.6,0.7,5.0
Cc1onc(-c2c(F)cccc2Cl)c1C(=O)OCC(=O)NC(c1ccccc1)c1ccccc1,0.9,0.2,30.2,0.7,83.5*
COc1cc(C)c(Cl)cc1S(=O)(=O)n1cnc(C)c1,1.7,2*,97.0*,0,-104.9
CCCOC(=O)c1ccc(NC(=O)c2cc(OC)c(OC)c(OC)c2Br)cc1,1.5,0.3,74.4*,0.3,65.0*
COc1cccc(C(=O)Nc2nc(-c3ccc4c(c3)OCO4)cs2)c1,0.9,0.5,15.4,0.8,47.8
CCc1nc2sc(C)c(C)c2c(=O)n1CCO,0.9,1.1,-13.2,1.1,-14.1
O=C1Cc2ccccc2C(=O)N1CCc1ccccc1,1.6,1,51.8*,0.5,1.8
CCOc1cc(N2CCOCC2)c(OCC)cc1NC1=NCCCCC1,0.9,0.9,15.1,0.8,6.2
SMILES,PLAP act,CYP2C9 activ,CYP2C19 inh,CYP2C19 activ,CYP2C9 inhib
O=c1[nH]c(Nc2ccccc2)cc2ccccc12,1,0.9,43.7,0.6,12.6
N#CCCn1nc(-c2ccccc2)cc1Nc1ccccc1NC(=O)c1cccs1,1.6,0,97.2*,0,95.8*
Cc1ccc2nc(-c3ccccc3)cn2c1,0.9,0.5,80.6*,0.2,47.9
COc1ccc(C(=O)OC(C(=O)c2ccccc2)c2ccccc2)cc1 (centres undefined),0.9,0.2,57.9*,0.4,78.1*
O=C(CSc1nnnn1C1CCCC1)N1CCCc2ccccc21,1,1.1,91.0*,0.1,-7.8
O=S(=O)(Nc1ccc2c3c(cccc13)CC2)c1ccc(F)cc1,1.3,1.1,70.5*,0.3,-9.6
COc1ccc(OC)c(CCNC(=O)CC2Oc3ccccc3NC2=O)c1 (centres undefined),0.9,1.1,50.1*,0.5,-8.2
CC1(C)C(N(O)C(=O)Nc2ccccc2)N(c2cccc(Cl)c2)C(=O)N1O (centres undefined),0.8,0.3,12.4,0.9,73.3*
CCN1CCN(C(=S)Nc2ccc(Cl)cc2)CC1,1.2,1,18.6,0.8,4.8
CCOc1ccc(N=C(NC#N)SCC(=O)NC2CC2)cc1,1,1.1,39.4,0.6,-13.2
CCn1c(SCC(=O)N2CCN(S(=O)(=O)c3ccccc3)CC2)nnc1-c1cccs1,1.1,1,0.6,1,-4.6
CC(C)Cn1cnc2c1c(=O)n(CC(=O)Nc1ccc3c(c1)OCO3)c(=O)n2Cc1ccccc1,1,1.1,-1.3,1,-11.8
O=C(Nc1ccccc1)N(O)c1ccc(Cl)cc1,1,0.4,80.1*,0.2,61.0*
COc1ccc(-n2c(SCC(=O)Nc3nccs3)nc3c(c2=O)SCC3)cc1,1,1,3.8,1,1.1
Cc1nc(SCC(=O)N2CCN(C(=O)c3ccco3)CC2)c2c(C)c(C)sc2n1,1.2,0.3,50.7*,0.5,72.6*
COc1cccc(OC)c1OCCCOc1c(OC)cccc1OC,1.2,0.9,75.8*,0.2,5.7
CCc1ccc2[nH]c(=O)c(C(c3nnnn3CCOC)N3CCN(c4ccccc4F)CC3)cc2c1 (centres undefined),1.6,0.8,53.8*,0.5,17.3
Clc1ccc(C(c2nnnn2C2CCCC2)N2CCN(Cc3ccncc3)CC2)cc1 (centres undefined),1.3,0.1,98.1*,0,90.5*
CCOC(=O)c1c(C)nc2sc3c(=O)n(-c4ccc(C(C)=O)cc4)nnc3c2c1-c1ccc(Cl)cc1,1.1,0.9,-0.3,1,6.3
CCOc1ccc(N2C(=O)CC(N3CCN(C(=O)c4ccco4)CC3)C2=O)cc1 (centres undefined),1.2,0.9,9.0,0.9,7.7
Cc1snc(S(=O)(=O)/C(C#N)=N/Nc2ccc(C(F)(F)F)cc2)c1C#N,1.4,0.1,17.1,0.8,94.5*
Cc1nc2ccccc2c(=O)n1/N=C/c1ccccc1,0.9,0.8,41.2,0.6,18.4
CC(=O)Nc1nc2ccccc2n1Cc1ccccc1C,1.8,0.9,81.7*,0.2,12.6
Cc1cccc(-n2c(SCC(=O)Nc3nnc(C)s3)nnc2-c2ccoc2C)c1,1.4,0.8,23.7,0.8,23.3
COC(=O)c1[nH]c2ccc(C)cc2c1NC(=O)CN1CCc2cc(OC)c(OC)cc2C1,1.6,0.2,67.4*,0.3,80.6*
SMILES,PLAP act,CYP2C9 activ,CYP2C19 inh,CYP2C19 activ,CYP2C9 inhib
COc1cc(C(=O)NCc2cn3cccc(C)c3n2)cc(OC)c1OC,1.2,0.5,40.4,0.6,47.8
CC(=O)NCC(=O)N(C)C(C(=O)Nc1ccc(C(C)C)cc1)c1ccccc1 (centres undefined),1.4,0.9,-4.8,1,5.6
COc1ccc(/C=N/NS(=O)(=O)c2ccccc2)cc1OS(=O)(=O)c1ccc(C)cc1,1.4,0.1,52.0*,0.5,92.7*
Cc1ccc(C)c(N(CC(=O)NCCSCc2ccco2)S(C)(=O)=O)c1,1.6,0.1,80.9*,0.2,88.3*
CC(C)(C)c1csc(NC(=O)c2ccc(Cl)s2)n1,1.2,0.7,15.1,0.8,31.1
O=C1CC(c2cccc(Cl)c2)Cc2nc(N3CCOCC3)ncc21 (centres undefined),1.5,0.4,71.9*,0.3,59.0*

# Screening results deposited in PubChem by Sanford-Burnham Center for Chemical Genomics.
